Screens as filed in PubChem.
This is a sample that favours compounds with a hit; in the whole collection about 1.6% have one here.
SIRT5 block – inhibitors of human sirtuin-5 desuccinylase | 330,000 compounds, 1.1% hits | inhibition, % at 15 µM | Purified SirT5, succinyl-peptide AMC, trypsin-coupled fluorescence | AID 652115; in the data active = inhibition above about 15%
NSD2 HMT inh – NSD2 (human) methyltransferase inhibition; O96028; NSD2 peptide methylation, AlphaScreen, 120 min; inhibition, % at 12.5 µM; 310,000 compounds, 0.54% hits; in the data active = inhibition above about 50%
UBC9 SUMO inh – inhibitors of human SUMOylation (UBC9) | HTRF SUMOylation assay, SAE1/SAE2 + UBC9, in vitro | 290,000 compounds, 0.36% hits | P63279 | AID 2006 | inhibition, % at 35 µM; in the data active = inhibition above about 50%, passing the limit was not always enough
Target sequence (P63279 whole entry, looked up): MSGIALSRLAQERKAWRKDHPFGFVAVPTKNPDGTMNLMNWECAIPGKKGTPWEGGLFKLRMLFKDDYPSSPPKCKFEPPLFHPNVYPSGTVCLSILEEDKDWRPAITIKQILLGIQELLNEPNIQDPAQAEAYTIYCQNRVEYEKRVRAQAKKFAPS
CASP6 VEID inh – caspase-6 (human) enzyme inhibition | P55212 | purified caspase-6, Z-VEID-R110 cleavage fluorescence | inhibition, % at 12.5 µM | 350,000 compounds, 0.53% hits | AID 686996;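 active = mean inhibition across replicates at least about 35%, with every replicate also reaching that limit, limit read from the data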
A number is an active result; i = inactive; nt = no result shown.

SMILES	SIRT5 block	NSD2 HMT inh	UBC9 SUMO inh	CASP6 VEID inh
O=C(Nc1nccs1)c1cc2cc(Cl)ccc2oc1=O	21	i	i	i
CCCn1c(SCC(=O)NC2CCCC2)nnc1-c1ccccn1	i	i	i	i
C[C@@H]1CN([C@H](C)CO)C(=O)Cc2cc(NC(=O)Cc3ccccc3)ccc2O[C@@H]1CN(C)Cc1ccc(C(F)(F)F)cc1	16	nt	nt	i
COc1ccc(CNC(=O)c2nc(S(=O)(=O)Cc3ccccc3)ncc2Cl)cc1	21	i	i	i
CCCC#Cc1ccc2c(c1)O[C@H](CN(C)C(=O)c1ccccc1F)[C@@H](C)CN([C@H](C)CO)S2(=O)=O	i	nt	nt	i
Cc1ccccc1NC(=O)C1CCCN(S(=O)(=O)c2cnc[nH]2)C1 (stereo unspecified)	nt	nt	i	91
COc1cccc(C(=O)Nc2ccc3c(c2)OC[C@@H](C)N(C)C[C@H](C)[C@@H](OC)CN(C)C3=O)c1	i	nt	nt	i
CN(C(=O)c1cccc(NC(=O)Cc2ccc(NC(=O)C3CCN(C(=O)C4CCC4)CC3)cc2)c1)C1CC1	23	nt	nt	i
C[C@H](C(=O)N(C)C[C@@H]1OCc2ccccc2-c2ccccc2C(=O)N([C@@H](C)CO)C[C@H]1C)c1ccccc1	i	nt	nt	i
Cc1ccc(S(=O)(=O)N(C)C[C@H]2OCCCC[C@@H](C)Oc3ccc(NS(=O)(=O)c4ccc(Cl)cc4)cc3C(=O)N([C@@H](C)CO)C[C@H]2C)cc1	22	nt	nt	i
CC=Cc1ccc2n(c1=O)C[C@H]1[C@H](CO)[C@@H](C(=O)NCC)[C@@H]2N1Cc1cccc(Cl)c1 (mixture of isomers)	i	nt	nt	i
C[C@H]1CN([C@@H](C)CO)C(=O)Cc2cc(NC(=O)Nc3ccc(C(F)(F)F)cc3)ccc2O[C@@H]1CN(C)C(=O)Nc1ccc2c(c1)OCO2	i	nt	nt	i
O=C(Cc1cccc(NC(=O)C2CCCN(C(=O)C3CCCC3)C2)c1)Nc1cccc(C(=O)N2CCOCC2)c1 (stereo unspecified)	19	nt	nt	i
C[C@H]1CN([C@@H](C)CO)C(=O)c2cccc(NC(=O)CCCCCC(=O)Nc3ccccc3N)c2O[C@@H]1CN(C)Cc1ccc2c(c1)OCO2	i	nt	nt	i
COC(=O)c1c(NC(=O)/C=C/C(=O)O)sc(C)c1-c1ccc(C(C)C)cc1	i	i	i	37.0
C=C(C)CN(CC)C(=O)c1ccc(OC2CCN(S(=O)(=O)N(C)C)CC2)cc1	17.0	i	i	i
O=C(CCS(=O)(=O)c1ccc(Br)cc1)NCc1ccc(F)cc1	i	i	i	70
Cc1c(N=Nc2c(-c3ccc([N+](=O)[O-])cc3)[nH]n(C(N)=S)c2=O)cccc1[N+](=O)[O-]	i	i	69	i
CN1C(=O)CC(Nc2cccc3cccc(N)c23)C1=O (stereo unspecified)	nt	i	90	nt
O=[N+]([O-])c1c(Nc2ccc(O)cc2)cc(Cl)c2nonc12	17	i	i	i
CCc1cc(=O)oc2c3c(cc(OCC(=O)NCCCCCC(=O)O)c12)OC(C)(C)CC3	i	i	53	i
COc1ccc(CN(C)CC(=O)Nc2sc3c(c2C#N)CCC3)c(OC)c1	15	i	i	i
C[C@H](CO)N1C[C@H](C)[C@@H](CN(C)Cc2ccc(C(F)(F)F)cc2)Oc2ccc(NC(=O)Cc3ccccc3)cc2CC1=O	16	nt	nt	i
O=C(O)c1cccc(NC2=C(N3CCOCC3)C(=O)c3ccccc3C2=O)c1	i	i	i	i
CCCn1c2c(c(O)c(C(=O)NC)c1=O)CCCC2	nt	i	i	nt
SMILES	SIRT5 block	NSD2 HMT inh	UBC9 SUMO inh	CASP6 VEID inh
C[C@@H]1CN([C@@H](C)CO)C(=O)Cc2cc(NC(=O)Cc3ccccc3)ccc2O[C@H]1CN(C)Cc1ccc(C(F)(F)F)cc1	i	nt	nt	i
CCOC(=O)C1=CCN(S(=O)(=O)c2ccc(C)cc2)C1c1ccc(CC)cc1 (stereo unspecified)	16	nt	nt	i
COc1ccc(NC(=O)Nc2ccc3c(c2)CC(=O)N([C@@H](C)CO)C[C@@H](C)[C@@H](CN(C)Cc2ccc(C(=O)O)cc2)O3)cc1	i	nt	nt	i
O=C(/C=C/c1ccco1)N(Cc1ccc(Cl)cc1)C1CCS(=O)(=O)C1 (stereo unspecified)	57	i	i	i
CCN(CC)CCCN(Cc1cc2cc3c(cc2[nH]c1=O)OCO3)C(=S)NCCOC	i	i	i	i
C[C@H](CO)N1C[C@H](C)[C@H](CN(C)C(=O)c2cnccn2)Oc2ncc(-c3ccccc3F)cc2C1=O	i	nt	nt	i
C[C@@H]1CN([C@@H](C)CO)C(=O)c2cc(NS(=O)(=O)c3ccc(F)cc3)ccc2O[C@@H](C)CCCCO[C@H]1CN(C)C(=O)c1ccccc1	i	nt	nt	i
CC(=O)Nc1c(O)nc(SCC(=O)Nc2nnc(CC(C)C)s2)[nH]c1=O	nt	i	i	nt
CCOc1ccc(NC(=O)CN(C)C(=O)c2cc(-c3ccncc3)nc3ccccc23)cc1OCC	i	i	nt	i
O=C(N/N=C/c1cccc2ccccc12)c1cccs1	18	i	i	i
C[C@H](CO)N1C[C@H](C)[C@H](CN(C)Cc2ccc(C(F)(F)F)cc2)Oc2ccc(NS(=O)(=O)c3cccs3)cc2C1=O	16	nt	nt	i
COc1ccc(-c2nn(-c3ccccc3)cc2/C=C2/SC(=S)N(CCC(=O)O)C2=O)cc1	i	i	i	47
CO[C@@H]1CN(C)C(=O)c2ccc(NS(C)(=O)=O)cc2OC[C@@H](C)N(Cc2nccs2)C[C@H]1C	20	nt	nt	i
CCCC(C)C(=O)Nc1nc(C)c(-c2csc(Nc3ccccc3OC)n2)s1 (stereo unspecified)	i	nt	i	i
CCc1nnc(N/N=C/c2ccc(-c3ccc([N+](=O)[O-])cc3)o2)n1N	i	i	i	i
